Source: PubChem BioAssay
In the library only some 10% were active in any assay of this set; here they are far more common.
ALOX12 inhib = inhibitors of human 12-lipoxygenase (ALOX12). P18054. purified 12-hLO, xylenol orange hydroperoxide absorbance. Potency, µM (top dose mostly 57.1 µM), usual class: inhibitors. hit rate 0.12% among 150,000. AID 1452; active means well fitted inhibition curve with a large enough effect; inconclusive means small, poorly fitted or top-dose-only effect; further: nearly all actives have a fitted effect of over 55% in size
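Lipoxygenase turnover measured by absorbance at 573 and 405 nm after Fe-XO development. Human 12hLO 150 nM, arachidonate 40 uM, pH 7.0 Hepes buffer with detergent; 15 min compound preincubation, 30 min reaction.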
PNC assembly inh = inhibitors of perinucleolar compartment assembly; PC3M PTB-GFP, PNC prevalence imaging, 16 h; active compounds read low; activity change (PNC), negative = inhibition, % at 10 µM; hit rate 3.1% among 140,000; AID 2417;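 active means readout at or below -70, meaning at least 70% loss of cells showing the perinucleolar compartment, a nuclear body marking cancer cells; inconclusive means readout between -30 and a set limit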
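Read-out is percentage of cells bearing a perinucleolar compartment, from automated 20x imaging of fixed, Hoechst-stained PC3M PTB-GFP cells. Cells were seeded 4 h, then exposed 16 h to compound (23 nl of library stock) in duplicate plates.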
ALDH1A1 inh = ALDH1A1 (human) enzyme inhibition | P00352 | Purified ALDH1A1, NADH fluorescence, propionaldehyde substrate | Potency, µM (titrated, usually from 75.3 µM), usual class: inhibitors | hit rate 7.3% among 220,000 | AID 1030
Target sequence (P00352 whole entry, looked up): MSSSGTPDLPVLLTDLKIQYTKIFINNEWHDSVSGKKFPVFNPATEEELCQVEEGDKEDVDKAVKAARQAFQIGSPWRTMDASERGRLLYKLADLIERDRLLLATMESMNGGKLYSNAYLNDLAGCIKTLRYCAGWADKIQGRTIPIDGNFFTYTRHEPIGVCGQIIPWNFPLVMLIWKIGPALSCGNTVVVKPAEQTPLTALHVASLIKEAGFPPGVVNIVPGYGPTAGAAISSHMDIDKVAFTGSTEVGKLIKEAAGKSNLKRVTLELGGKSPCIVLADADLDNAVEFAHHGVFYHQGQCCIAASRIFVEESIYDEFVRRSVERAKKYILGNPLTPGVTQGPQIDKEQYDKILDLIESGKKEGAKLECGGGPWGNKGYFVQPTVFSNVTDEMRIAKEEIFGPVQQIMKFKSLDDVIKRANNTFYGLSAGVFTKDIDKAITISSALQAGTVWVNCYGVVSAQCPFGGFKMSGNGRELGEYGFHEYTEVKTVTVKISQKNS
HPGD inh = inhibitors of human 15-hydroxyprostaglandin dehydrogenase (HPGD); P15428; purified HPGD, NADH fluorescence kinetic, PGE2 substrate; Potency, µM, most hits filed as inhibitors; hit rate 4.3% among 150,000; AID 894
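NADH formation kinetics: reaction with 30 uM PGE2 and 1 mM NAD+ (final), 20 nM enzyme, Tris-HCl pH 8 with Tween 20, after 15 min compound preincubation at room temperature. Fluorescence change, last versus first of five reads.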
LMNA splice mod = LMNA splicing modulation. HeLa LMNA splicing GFP/RFP minigene ratio, 48 h. Potency, µM (top dose mostly 46.1 µM), hits mostly inhibitors. hit rate 0.01% among 200,000; active means well fitted inhibition curve with a large enough effect in the signal ratio, with a control signal flat, not every such curve was filed as active; inconclusive means small, poorly fitted or top-dose-only effect, or effect the other way, or a change in a side signal; the % refers to the signal ratio
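S3 HeLa cells stably expressing lamin A-EGFP splicing minigene plus DsRed2, 600 cells/well, 48 h compound exposure at 37C. Laser-scanning cytometry; analysed as GFP (500-530 nm)/RFP (575-640 nm) total intensity ratio; 0.5% DMSO vehicle.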
Numbers stand for hits; ! = not active in a repeat; [ ] = remark or other dose. Unless noted, the call rests on the fitted dose curve; in most records, active means well fitted inhibition curve with a large enough effect (not every such curve was filed as active); inconclusive means small, poorly fitted or top-dose-only effect, or another doubt; inactive means no such curve, though single readings can be large or run the other way.

Screening COc1ccc(Cl)cc1-c1ccc(C(=O)O)o1 returned ALOX12 inhib inactive[0.00818 µM], ALDH1A1 inh inconclusive and HPGD inh inconclusive.
CCOc1ccc(S(=O)(=O)Nc2ccc(C(=O)N/N=C(\C)c3ccc(-n4ccnc4)cc3)cc2)cc1 was read as ALOX12 inhib inactive, PNC assembly inh inactive, ALDH1A1 inh 16µM, HPGD inh inactive and LMNA splice mod inactive.
For COc1ccc(/C=C2\CCCC(C(=O)C(F)(F)F)=C2O)cc1OC the results were ALDH1A1 inh 0.13µM.
For Cc1nc([N+](=O)[O-])c(Sc2nc3ccccc3[nH]2)n1Cc1ccccc1 the results were ALOX12 inhib inactive, PNC assembly inh inactive, ALDH1A1 inh inactive, HPGD inh inactive and LMNA splice mod inconclusive.
COC(=O)N1CCN(c2ccc(Cl)c(Cl)c2)CC1 was read as ALOX12 inhib inactive, PNC assembly inh -102, ALDH1A1 inh inactive, HPGD inh inactive and LMNA splice mod inactive.
N#Cc1c(NC(=S)NC(=O)Cc2cccs2)sc2c1CCCCC2 was read as ALOX12 inhib inactive, PNC assembly inh inactive, ALDH1A1 inh 3.98µM, HPGD inh inactive and LMNA splice mod inconclusive.
Screening Cc1ccc(S(=O)(=O)n2nc(C)c(S(=O)(=O)N3CCCCCC3)c2C)cc1C returned LMNA splice mod inactive.
Screening CC(=O)OCc1c(C(F)(F)F)nn(C)c1Oc1ccccc1 returned ALOX12 inhib inactive, PNC assembly inh inactive, ALDH1A1 inh inactive, HPGD inh inactive and LMNA splice mod inactive.
For COc1ccc(Cl)cc1NC(=S)N1CCN(C(=O)c2ccco2)CC1 the results were ALOX12 inhib inactive, PNC assembly inh inactive, ALDH1A1 inh inconclusive, HPGD inh inactive and LMNA splice mod inactive.
Cc1ccc(NC(=O)CN2C(=O)N/C(=C/c3ccco3)C2=O)cc1 was read as ALOX12 inhib inactive, PNC assembly inh inactive, ALDH1A1 inh 25µM, HPGD inh inactive and LMNA splice mod inactive.
For Cc1cc(C(F)F)n2ncc(C(=O)N3CCC(C(N)=O)CC3)c2n1 the results were ALOX12 inhib inactive, PNC assembly inh inactive, ALDH1A1 inh inactive, HPGD inh inactive and LMNA splice mod inactive.
For N#Cc1c(NC(=O)C2CC(c3ccccc3O)=NO2)sc2c1CCC2 (configuration not stated) the results were ALOX12 inhib inactive, PNC assembly inh inactive, ALDH1A1 inh 11.2µM, HPGD inh 25.1µM and LMNA splice mod inactive.
Screening CC1(C)CC(=O)C(C=NCCc2ccc(O)cc2)=C(O)C1 returned ALOX12 inhib inactive, PNC assembly inh inactive, ALDH1A1 inh inconclusive, HPGD inh inactive and LMNA splice mod inactive.
For COc1cc(/C=C2\CCCc3c2nc2ccccc2c3C(=O)O)cc(OC)c1O the results were ALDH1A1 inh 14.1µM and LMNA splice mod inactive.
S=C(Nc1ccc2c(c1)OCO2)Nc1ccc2c(c1)OCO2 was read as ALOX12 inhib inactive, PNC assembly inh inactive, ALDH1A1 inh inconclusive, HPGD inh inactive and LMNA splice mod inactive.
O=C(Nc1cc(F)ccc1F)N1CCC(CN2CCCC2)CC1 was read as LMNA splice mod inactive.
CN(C)C(=O)c1ccc(-c2cncnc2Nc2ccc(F)cc2)cc1 was read as ALDH1A1 inh 11.2µM and LMNA splice mod inactive.
For CN(C)CCSc1nnc2[nH]c3ccccc3c2n1 the results were ALOX12 inhib inactive, PNC assembly inh inactive, ALDH1A1 inh inactive, HPGD inh inactive and LMNA splice mod inactive.
`CN(C)c1ccc(NC(=O)c2cn(-c3ccccc3)nc2-c2cccs2)cc1` gave ALOX12 inhib inactive, PNC assembly inh inconclusive, ALDH1A1 inh 8.91µM, HPGD inh inactive and LMNA splice mod inactive.
Screening CC1CCCN(C(=O)c2ccc3nc[nH]c3c2)C1 (configuration not stated) returned ALOX12 inhib inactive, PNC assembly inh inactive, ALDH1A1 inh inconclusive, HPGD inh 2µM and LMNA splice mod inactive.
Screening O=c1c(Cl)c(N2CCNCC2)cnn1C12CC3CC(CC(C3)C1)C2 returned ALDH1A1 inh inactive.
Screening CC(C)COC(=O)NCC12C=CC(O1)C1C(=O)N(c3ccc(Cl)cc3)C(=O)C12 (configuration not stated) returned ALOX12 inhib inconclusive, PNC assembly inh inactive, ALDH1A1 inh 0.56µM, HPGD inh 18µM and LMNA splice mod inactive.
For CCc1cnc2c(c1SCC(=O)NCc1ccc(F)cc1)c(=O)n(C)c(=O)n2C the results were LMNA splice mod inactive.
Screening Cc1ccc(NC(=O)Cn2cnc3onc(-c4ccc(F)cc4)c3c2=O)c(Cl)c1 returned LMNA splice mod inactive.
Screening Cc1[nH]n(-c2ncc(-c3ccccc3)s2)c(=O)c1C(c1ccc(Br)cc1)C(C#N)C#N (configuration not stated) returned ALOX12 inhib inactive, PNC assembly inh inactive, ALDH1A1 inh 13µM, HPGD inh 10µM and LMNA splice mod inconclusive.
Screening COC(=O)c1[nH]c2ccc(F)cc2c1NC(=O)CCN1CCN(Cc2ccc3c(c2)OCO3)CC1 returned ALOX12 inhib inactive, PNC assembly inh inactive, ALDH1A1 inh inconclusive, HPGD inh inconclusive and LMNA splice mod inactive.
`CCn1c(SCc2nc3ccccc3nc2C)nnc1-c1cccs1` gave ALOX12 inhib inactive, PNC assembly inh inactive, ALDH1A1 inh inactive, HPGD inh inactive and LMNA splice mod inconclusive.
For Nc1ccc2c(c1)C(=O)C(=O)c1ccccc1-2 the results were ALOX12 inhib inconclusive, PNC assembly inh -81, ALDH1A1 inh 2.2µM, HPGD inh 2.2µM and LMNA splice mod inconclusive.
CC(=O)Nc1ccc(/C=N/NC(=O)c2cc3ccccc3nc2C)cc1 was read as ALOX12 inhib inactive, PNC assembly inh inconclusive, ALDH1A1 inh inconclusive, HPGD inh inactive and LMNA splice mod inactive.
`c1ccc(Cn2c(NCc3ccccn3)nc3ccccc32)cc1` gave ALDH1A1 inh inactive and LMNA splice mod inactive.
For CC(=O)c1cccc(NC(=O)COC(=O)c2cccc(N3C(=O)c4ccccc4C3=O)c2)c1 the results were ALOX12 inhib inactive, PNC assembly inh inactive, ALDH1A1 inh 14µM, HPGD inh inactive and LMNA splice mod inactive.
`CN1CCN(C(=O)/C=C/c2ccc3c(c2)OCO3)CC1` gave ALOX12 inhib inactive, PNC assembly inh inactive, ALDH1A1 inh inactive, HPGD inh inconclusive and LMNA splice mod inactive.
Cc1ccc(S(=O)(=O)NCCCOC(=O)Nc2ccncc2)cc1 was read as ALOX12 inhib inactive, PNC assembly inh inconclusive, ALDH1A1 inh 16µM, HPGD inh inactive and LMNA splice mod inconclusive.
COCCNC(=S)NNc1cccc(C(=O)O)c1 was read as ALDH1A1 inh inconclusive and LMNA splice mod inactive[9.22 µM].
O=C(O)c1cc(N=Nc2ccc([N+](=O)[O-])cc2)ccc1O was read as ALOX12 inhib inactive[11.4 µM], ALDH1A1 inh 22µM! and HPGD inh inactive.
Screening Cc1ccc(S(=O)(=O)/N=C2/NC(=O)/C(=C/c3ccc(Br)o3)S2)cc1 returned ALOX12 inhib inconclusive, PNC assembly inh inconclusive, ALDH1A1 inh inactive, HPGD inh 14µM and LMNA splice mod inconclusive.
Cc1c(C(=O)N2CCC(C)CC2)sc2ncnc(N(C)c3ccccc3)c12 was read as ALOX12 inhib inactive, PNC assembly inh inactive, ALDH1A1 inh inconclusive, HPGD inh 8.9µM and LMNA splice mod inactive.
CCOC(=O)c1[nH]c2ccc(OC)cc2c1NC(=O)/C=C/c1ccc2c(c1)OCO2 was read as ALOX12 inhib inactive, PNC assembly inh inactive, ALDH1A1 inh inactive, HPGD inh inconclusive and LMNA splice mod inactive.
Screening Cc1ccc(-n2c(C)nc3oc4ccccc4c(=O)c3c2=O)cc1 returned ALOX12 inhib inactive, PNC assembly inh inactive, ALDH1A1 inh 28.2µM, HPGD inh inconclusive and LMNA splice mod inactive.
Cc1cc(C)cc(OC(=O)c2snnc2C)c1 was read as LMNA splice mod inactive.
`NNC(=O)c1ccc(COc2ccc3c(c2)CCC3)o1` gave ALOX12 inhib inactive, PNC assembly inh inactive, ALDH1A1 inh 7.9µM, HPGD inh inactive and LMNA splice mod inactive.
